From publication PMC7862700, “An all-to-all approach to the identification of sequence-specific readers for epigenetic DNA modifications on cytosine” come the findings set out here.

What all share (assay): DAPPL (digital affinity profiling via proximity ligation, sequencing); 10 mM Tris-HCl pH 7.5, 50 mM NaCl, 1 mM DTT, 4% glycerol, room temperature, 30 min; GST-TFs on glutathione beads, 16-mer random dsDNA library, 0.1% formaldehyde crosslink after washing; high values mean tight binding
For assay [1], the target named is ELF1 (Homo sapiens, UniProt P32519 1-619). Conditions: protein: recombinant; tags: N-terminal GST; dsDNA, one strand shown. The procedure, abridged:
(§1)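 Human transcription factors were made in yeast as GST fusions, captured on glutathione beads and barcoded with DNA. With a tag-only sample included, the pool was incubated with 200 nmole of a random double-stranded 16-mer DNA library in Tris/NaCl/DTT/glycerol buffer at room temperature for 30 min, then crosslinked with 0.1% formaldehyde after washing, ligated by proximity, amplified and sequenced. For binding signal, each hexamer's read frequency for a factor is divided by its frequency for the tag-only sample.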

In assay [2] the target is SPI1 (Homo sapiens, UniProt P17947 1-270). Conditions: protein: recombinant; tags: N-terminal GST; dsDNA, one strand shown. The procedure, abridged:
as §1

Assay [3] addresses SPIB (Homo sapiens, UniProt Q01892 1-262). Conditions: protein: recombinant; tags: N-terminal GST; dsDNA, one strand shown. The procedure, abridged:
as §1

In assay [4] the target is HSF1 (Homo sapiens, UniProt Q00613 1-529). The conditions noted are these: protein: recombinant; tags: N-terminal GST; chain copies: 3; dsDNA, one strand shown. The procedure, abridged: as §1
Chain of HSF1 (Q00613 whole entry): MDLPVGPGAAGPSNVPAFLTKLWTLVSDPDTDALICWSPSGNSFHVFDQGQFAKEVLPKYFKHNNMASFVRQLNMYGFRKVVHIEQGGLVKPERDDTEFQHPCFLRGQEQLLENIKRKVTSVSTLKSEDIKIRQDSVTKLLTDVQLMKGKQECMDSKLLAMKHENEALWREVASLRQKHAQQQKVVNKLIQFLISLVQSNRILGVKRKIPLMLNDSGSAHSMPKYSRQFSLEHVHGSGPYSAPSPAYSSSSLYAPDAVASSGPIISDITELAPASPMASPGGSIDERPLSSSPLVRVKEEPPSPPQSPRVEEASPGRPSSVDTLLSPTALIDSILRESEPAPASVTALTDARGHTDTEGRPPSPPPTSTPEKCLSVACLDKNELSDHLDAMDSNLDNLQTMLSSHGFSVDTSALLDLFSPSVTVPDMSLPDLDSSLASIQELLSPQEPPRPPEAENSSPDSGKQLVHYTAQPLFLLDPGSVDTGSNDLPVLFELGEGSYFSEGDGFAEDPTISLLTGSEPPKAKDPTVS
The target in assay [5] is T1, SPIC (Homo sapiens, UniProt Q8N5J4 1-248).
T1 sequence: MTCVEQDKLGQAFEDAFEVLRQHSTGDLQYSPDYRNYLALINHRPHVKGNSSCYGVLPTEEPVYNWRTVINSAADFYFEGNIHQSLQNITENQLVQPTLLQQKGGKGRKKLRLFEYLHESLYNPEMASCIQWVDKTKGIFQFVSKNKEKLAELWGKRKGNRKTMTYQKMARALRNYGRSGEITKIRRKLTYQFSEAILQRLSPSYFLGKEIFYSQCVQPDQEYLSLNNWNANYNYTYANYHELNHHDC
The conditions noted are these: protein: recombinant; tags: N-terminal GST; dsDNA, one strand shown. The gist of the method: as §1

Assay [6] addresses ELF4 (Homo sapiens, UniProt Q99607 1-663). Conditions: protein: recombinant; tags: N-terminal GST; dsDNA, one strand shown. The gist of the method:
as §1

Assay [7] has as its target T2, ELK4 (Homo sapiens, UniProt P28324-2 1-405).
T2 sequence: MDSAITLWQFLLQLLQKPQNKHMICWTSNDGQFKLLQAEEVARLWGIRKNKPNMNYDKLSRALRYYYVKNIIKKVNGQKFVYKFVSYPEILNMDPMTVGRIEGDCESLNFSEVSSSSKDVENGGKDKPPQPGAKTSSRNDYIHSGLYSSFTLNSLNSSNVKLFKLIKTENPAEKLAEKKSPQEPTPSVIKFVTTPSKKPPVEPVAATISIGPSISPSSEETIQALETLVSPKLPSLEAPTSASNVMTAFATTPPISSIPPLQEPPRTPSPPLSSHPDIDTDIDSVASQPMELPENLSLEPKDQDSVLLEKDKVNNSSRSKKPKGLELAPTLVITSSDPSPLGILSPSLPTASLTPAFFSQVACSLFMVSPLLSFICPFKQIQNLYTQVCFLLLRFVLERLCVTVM
The conditions noted are these: protein: recombinant; tags: N-terminal GST; dsDNA, one strand shown. The gist of the method:
as §1

The target in assay [8] is T3, ETV3L (Homo sapiens, UniProt Q6ZN32 1-361).
T3 sequence: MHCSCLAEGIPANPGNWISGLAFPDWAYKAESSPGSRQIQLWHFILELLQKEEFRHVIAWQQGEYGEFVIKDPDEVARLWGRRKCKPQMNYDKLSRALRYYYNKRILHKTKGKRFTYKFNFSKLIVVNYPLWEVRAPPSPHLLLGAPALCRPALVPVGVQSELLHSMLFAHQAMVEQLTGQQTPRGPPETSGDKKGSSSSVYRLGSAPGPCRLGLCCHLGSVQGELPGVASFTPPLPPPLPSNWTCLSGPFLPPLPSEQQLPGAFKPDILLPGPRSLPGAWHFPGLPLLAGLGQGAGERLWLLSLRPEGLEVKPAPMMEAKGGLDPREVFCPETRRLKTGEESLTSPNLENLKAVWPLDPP
The conditions noted are these: protein: recombinant; tags: N-terminal GST; dsDNA, one strand shown. The gist of the method: as §1

Assay [9] deals with T4, ETS2 (Homo sapiens, UniProt P15036 1-469).
T4 sequence: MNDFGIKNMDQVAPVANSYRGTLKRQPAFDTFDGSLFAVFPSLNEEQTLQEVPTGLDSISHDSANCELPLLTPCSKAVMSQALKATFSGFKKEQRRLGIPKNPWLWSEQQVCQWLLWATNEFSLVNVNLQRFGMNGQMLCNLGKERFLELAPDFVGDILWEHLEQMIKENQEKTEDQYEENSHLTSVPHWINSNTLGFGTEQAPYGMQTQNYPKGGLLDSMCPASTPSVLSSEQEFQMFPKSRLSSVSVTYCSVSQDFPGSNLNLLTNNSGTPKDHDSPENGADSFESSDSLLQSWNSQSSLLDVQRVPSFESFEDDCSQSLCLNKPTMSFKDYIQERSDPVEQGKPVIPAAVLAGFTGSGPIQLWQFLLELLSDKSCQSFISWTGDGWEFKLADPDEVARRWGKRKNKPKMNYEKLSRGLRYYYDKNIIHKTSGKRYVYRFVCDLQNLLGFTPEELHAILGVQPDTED
The conditions noted are these: protein: recombinant; tags: N-terminal GST; dsDNA, one strand shown. The procedure, abridged: as §1

Assay [10] has as its target T5, ELK1 (Homo sapiens, UniProt P19419 1-428).
T5 sequence: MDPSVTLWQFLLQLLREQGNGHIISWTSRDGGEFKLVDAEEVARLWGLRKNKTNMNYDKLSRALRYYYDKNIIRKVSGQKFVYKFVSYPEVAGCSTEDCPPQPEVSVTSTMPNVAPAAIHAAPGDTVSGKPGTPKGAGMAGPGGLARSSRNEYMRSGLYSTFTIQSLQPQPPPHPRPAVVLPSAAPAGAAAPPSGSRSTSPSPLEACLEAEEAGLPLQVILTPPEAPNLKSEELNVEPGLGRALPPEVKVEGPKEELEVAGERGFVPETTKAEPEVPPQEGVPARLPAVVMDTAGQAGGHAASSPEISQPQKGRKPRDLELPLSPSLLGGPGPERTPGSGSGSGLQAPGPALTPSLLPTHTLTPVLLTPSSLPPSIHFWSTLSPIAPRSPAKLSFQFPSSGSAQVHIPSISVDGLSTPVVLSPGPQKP
Conditions: protein: recombinant; tags: N-terminal GST; dsDNA, one strand shown. The procedure, abridged:
as §1

In assay [11] the target is T6, GABPA (Homo sapiens, UniProt Q06546 1-454).
T6 sequence: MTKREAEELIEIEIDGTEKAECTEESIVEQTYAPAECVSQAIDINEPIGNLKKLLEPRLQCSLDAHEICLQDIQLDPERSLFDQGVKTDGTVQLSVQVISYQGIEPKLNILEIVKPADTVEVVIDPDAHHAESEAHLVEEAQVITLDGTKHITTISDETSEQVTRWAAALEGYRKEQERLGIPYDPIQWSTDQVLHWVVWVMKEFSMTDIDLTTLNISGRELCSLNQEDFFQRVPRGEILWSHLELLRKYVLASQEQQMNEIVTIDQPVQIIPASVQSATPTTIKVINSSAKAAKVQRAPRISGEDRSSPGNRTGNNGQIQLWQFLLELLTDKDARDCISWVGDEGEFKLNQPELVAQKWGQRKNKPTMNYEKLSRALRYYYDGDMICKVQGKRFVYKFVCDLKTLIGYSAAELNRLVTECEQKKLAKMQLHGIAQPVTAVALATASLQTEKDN
The conditions noted are these: protein: recombinant; tags: N-terminal GST; dsDNA, one strand shown. The procedure, abridged: as §1

Assay [12] has as its target T7, ERG (Homo sapiens, UniProt P11308 1-479).
T7 sequence: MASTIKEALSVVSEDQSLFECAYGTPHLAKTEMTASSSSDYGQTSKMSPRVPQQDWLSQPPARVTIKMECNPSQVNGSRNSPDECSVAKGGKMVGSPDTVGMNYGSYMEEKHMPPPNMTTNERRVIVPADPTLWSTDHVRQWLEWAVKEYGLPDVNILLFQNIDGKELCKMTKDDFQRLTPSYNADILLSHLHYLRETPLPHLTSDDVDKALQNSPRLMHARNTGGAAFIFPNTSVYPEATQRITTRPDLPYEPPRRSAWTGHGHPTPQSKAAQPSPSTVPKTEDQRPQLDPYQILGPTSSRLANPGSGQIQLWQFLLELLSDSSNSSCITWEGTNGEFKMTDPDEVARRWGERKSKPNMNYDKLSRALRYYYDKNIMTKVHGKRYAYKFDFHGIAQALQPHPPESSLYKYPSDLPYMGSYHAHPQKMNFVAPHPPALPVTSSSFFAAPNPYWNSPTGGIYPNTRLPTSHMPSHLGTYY
Conditions: protein: recombinant; tags: N-terminal GST; dsDNA, one strand shown. The procedure, abridged: as §1

In assay [13] the target is T8, EHF (Homo sapiens, UniProt Q9NZC4 1-300).
T8 sequence: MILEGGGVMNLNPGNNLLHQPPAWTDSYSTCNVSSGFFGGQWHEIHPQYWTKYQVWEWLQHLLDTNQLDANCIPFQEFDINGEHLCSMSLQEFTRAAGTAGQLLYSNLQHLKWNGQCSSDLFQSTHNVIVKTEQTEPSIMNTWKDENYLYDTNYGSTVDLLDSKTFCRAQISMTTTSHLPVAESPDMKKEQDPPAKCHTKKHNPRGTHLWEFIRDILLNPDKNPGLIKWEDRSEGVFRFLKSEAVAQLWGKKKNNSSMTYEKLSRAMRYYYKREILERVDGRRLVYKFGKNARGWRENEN
The conditions noted are these: protein: recombinant; tags: N-terminal GST; dsDNA, one strand shown. The gist of the method:
as §1

Assay [14] has as its target CRX (Homo sapiens, UniProt O43186 1-299). Conditions: protein: recombinant; tags: N-terminal GST; dsDNA, one strand shown. The gist of the method:
as §1

Assay [15] addresses T9, ERF (Homo sapiens, UniProt P50548 1-548).
T9 sequence: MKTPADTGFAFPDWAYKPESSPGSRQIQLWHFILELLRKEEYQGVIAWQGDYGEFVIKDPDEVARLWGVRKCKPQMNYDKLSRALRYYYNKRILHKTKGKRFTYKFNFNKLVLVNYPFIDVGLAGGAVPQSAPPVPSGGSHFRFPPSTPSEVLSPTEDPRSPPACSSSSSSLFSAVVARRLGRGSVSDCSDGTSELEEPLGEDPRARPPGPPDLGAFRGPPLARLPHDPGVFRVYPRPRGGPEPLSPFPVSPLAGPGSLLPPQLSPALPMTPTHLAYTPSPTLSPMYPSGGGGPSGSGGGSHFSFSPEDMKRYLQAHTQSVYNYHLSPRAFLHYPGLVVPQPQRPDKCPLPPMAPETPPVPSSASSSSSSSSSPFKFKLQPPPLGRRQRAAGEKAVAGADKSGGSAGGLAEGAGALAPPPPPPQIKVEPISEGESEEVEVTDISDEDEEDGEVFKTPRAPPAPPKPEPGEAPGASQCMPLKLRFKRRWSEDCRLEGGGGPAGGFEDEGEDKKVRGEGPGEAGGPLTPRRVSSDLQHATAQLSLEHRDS
Conditions: protein: recombinant; tags: N-terminal GST; dsDNA, one strand shown. The procedure, abridged:
as §1

Chain of ELF1 (P32519 whole entry, the tested form may be a part): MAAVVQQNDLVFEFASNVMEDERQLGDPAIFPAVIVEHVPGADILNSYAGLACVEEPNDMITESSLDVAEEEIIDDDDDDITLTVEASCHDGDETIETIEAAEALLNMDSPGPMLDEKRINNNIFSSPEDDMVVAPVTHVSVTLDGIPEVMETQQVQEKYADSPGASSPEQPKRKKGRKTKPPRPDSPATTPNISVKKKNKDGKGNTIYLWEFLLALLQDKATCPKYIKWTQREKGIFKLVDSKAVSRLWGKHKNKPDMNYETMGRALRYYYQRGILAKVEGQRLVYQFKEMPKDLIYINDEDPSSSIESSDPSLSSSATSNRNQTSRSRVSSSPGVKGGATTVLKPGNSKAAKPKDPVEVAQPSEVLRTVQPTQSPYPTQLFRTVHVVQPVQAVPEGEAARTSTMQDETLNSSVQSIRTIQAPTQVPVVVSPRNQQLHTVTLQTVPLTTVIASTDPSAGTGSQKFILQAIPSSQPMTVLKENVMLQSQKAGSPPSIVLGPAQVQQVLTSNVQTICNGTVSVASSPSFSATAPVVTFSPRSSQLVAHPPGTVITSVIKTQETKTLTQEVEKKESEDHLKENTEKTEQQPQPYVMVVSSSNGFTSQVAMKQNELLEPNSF
Chain of SPIB (Q01892 whole entry): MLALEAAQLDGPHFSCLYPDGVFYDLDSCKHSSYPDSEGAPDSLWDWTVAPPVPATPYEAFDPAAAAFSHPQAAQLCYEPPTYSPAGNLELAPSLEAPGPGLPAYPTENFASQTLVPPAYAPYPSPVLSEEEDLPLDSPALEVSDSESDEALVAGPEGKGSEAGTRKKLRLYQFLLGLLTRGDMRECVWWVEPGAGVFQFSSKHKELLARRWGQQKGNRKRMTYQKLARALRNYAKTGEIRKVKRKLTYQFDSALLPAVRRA
Chain of ELF4 (Q99607 whole entry): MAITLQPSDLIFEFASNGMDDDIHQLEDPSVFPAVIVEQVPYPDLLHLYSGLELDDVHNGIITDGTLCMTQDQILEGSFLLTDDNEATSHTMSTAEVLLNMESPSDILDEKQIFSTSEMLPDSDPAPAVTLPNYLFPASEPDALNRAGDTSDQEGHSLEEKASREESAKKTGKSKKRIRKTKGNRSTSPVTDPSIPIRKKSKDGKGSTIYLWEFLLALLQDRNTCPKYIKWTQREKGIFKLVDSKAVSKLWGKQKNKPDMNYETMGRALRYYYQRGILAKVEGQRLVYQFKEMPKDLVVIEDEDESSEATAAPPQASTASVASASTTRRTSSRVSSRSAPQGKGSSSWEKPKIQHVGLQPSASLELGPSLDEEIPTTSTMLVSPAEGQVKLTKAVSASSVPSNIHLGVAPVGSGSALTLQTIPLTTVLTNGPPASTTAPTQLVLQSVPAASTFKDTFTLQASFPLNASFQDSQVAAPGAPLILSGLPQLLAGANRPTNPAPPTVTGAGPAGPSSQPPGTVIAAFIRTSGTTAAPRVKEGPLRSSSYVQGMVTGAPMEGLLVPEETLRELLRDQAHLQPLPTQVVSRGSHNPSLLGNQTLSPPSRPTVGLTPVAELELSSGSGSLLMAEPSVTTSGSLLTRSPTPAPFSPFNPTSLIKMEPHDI
Chain of CRX (O43186 whole entry): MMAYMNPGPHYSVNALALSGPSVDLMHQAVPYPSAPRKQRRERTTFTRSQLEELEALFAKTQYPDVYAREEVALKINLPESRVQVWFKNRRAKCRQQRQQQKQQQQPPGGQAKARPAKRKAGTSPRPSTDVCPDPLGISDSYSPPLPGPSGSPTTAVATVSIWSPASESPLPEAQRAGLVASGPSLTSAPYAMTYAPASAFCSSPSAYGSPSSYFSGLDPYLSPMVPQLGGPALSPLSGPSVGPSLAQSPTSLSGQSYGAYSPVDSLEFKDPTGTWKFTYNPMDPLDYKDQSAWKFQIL

Consider TGAAAG, for which the binding signal in [1] was 1.05 fold enrichment (6-mer frequency, TF over GST control); in assay [2] it was 1.05 fold enrichment (6-mer frequency, TF over GST control); in [3], 1.04 fold enrichment (6-mer frequency, TF over GST control); in [4], 1.08 fold enrichment (6-mer frequency, TF over GST control); in assay [5], 1.01 fold enrichment (6-mer frequency, TF over GST control); in assay [6], 1.01 fold enrichment (6-mer frequency, TF over GST control). Moreover, the binding signal in assay [7] is 1.06 fold enrichment (6-mer frequency, TF over GST control); in assay [8], 1.04 fold enrichment (6-mer frequency, TF over GST control); in [9] it was 1.01 fold enrichment (6-mer frequency, TF over GST control).
Turning to ACAGAA, the binding signal in assay [4] is 1.27 fold enrichment (6-mer frequency, TF over GST control).
As to CGAAGA, the binding signal in assay [4] is 1.19 fold enrichment (6-mer frequency, TF over GST control).
Turning to ACTAGA, the binding signal in assay [10] was 1.02 fold enrichment (6-mer frequency, TF over GST control); in [11], 1.01 fold enrichment (6-mer frequency, TF over GST control); in assay [12], 1 fold enrichment (6-mer frequency, TF over GST control); in assay [1], 1.02 fold enrichment (6-mer frequency, TF over GST control); in assay [13] it was 1.01 fold enrichment (6-mer frequency, TF over GST control); in assay [4] it was 2.1 fold enrichment (6-mer frequency, TF over GST control). The binding signal was 1.03 fold enrichment (6-mer frequency, TF over GST control) in assay [5]; 1.16 fold enrichment (6-mer frequency, TF over GST control) in assay [14]; 1.05 fold enrichment (6-mer frequency, TF over GST control) in assay [15].
